Most compounds without a hit are left out; they make up all but 9% or so of the library.
Luc counter: Kinase-Glo luciferase inhibition (counter-screen). Q27757. Kinase-Glo luciferase, ATP luminescence, 8 min. Potency, µM (top dose mostly 38.3 µM), for inactives: top-dose activity change, negative = inhibition, most hits filed as inhibitors. 200,000 compounds, 0.28% hits; active = well fitted curve in the direction sought with a large enough effect; inconclusive = small, poorly fitted or top-dose-only effect, or another doubt; inactive = no such curve, though single readings can be large; an effect the other way counts as inactive or inconclusive; also: nearly all actives have a fitted effect of over 60% in size
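Kinase-Glo luciferase light output from ATP and luciferin was measured with 10 uM ATP, within the enzyme's linear range. Buffer: 50 mM imidazole pH 7.2, 50 mM KCl, 7 mM MgCl2, 0.01% Tween 20, 0.05% BSA; luminescence read after 8 min at ambient temperature.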
HPGD inh: inhibitors of human 15-hydroxyprostaglandin dehydrogenase (HPGD); P15428; purified HPGD, NADH fluorescence kinetic, PGE2 substrate; 150,000 compounds, 4.3% hits; Potency, µM, for the others: top-dose activity change, negative = inhibition, usual class: inhibitors
Target sequence (P15428 whole entry, looked up): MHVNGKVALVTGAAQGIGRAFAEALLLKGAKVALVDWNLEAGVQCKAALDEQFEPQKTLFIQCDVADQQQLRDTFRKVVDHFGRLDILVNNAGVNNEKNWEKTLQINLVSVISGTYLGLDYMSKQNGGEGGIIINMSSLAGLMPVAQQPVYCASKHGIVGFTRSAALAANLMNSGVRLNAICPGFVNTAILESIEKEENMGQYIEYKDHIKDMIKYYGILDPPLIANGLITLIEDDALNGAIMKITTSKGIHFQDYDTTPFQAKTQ
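NADH formation kinetics: reaction with 30 uM PGE2 and 1 mM NAD+ (final), 20 nM enzyme, Tris-HCl pH 8 with Tween 20, after 15 min compound preincubation at room temperature. Fluorescence change, last versus first of five reads.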
Lamin A splicing: modulators of lamin A splicing; HeLa LMNA splicing GFP/RFP minigene ratio, 48 h; Potency, µM (series often up to 46.1 µM), for inactives: at the top dose ratio change, negative = inhibition, hits mostly inhibitors; 200,000 compounds, 0.01% hits; active = well fitted inhibition curve with a large enough effect in the signal ratio, with a control signal flat, not every such curve was filed as active; inconclusive = small, poorly fitted or top-dose-only effect, or effect the other way, or a change in a side signal; the % refers to the signal ratio
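S3 HeLa cells stably expressing lamin A-EGFP splicing minigene plus DsRed2, 600 cells/well, 48 h compound exposure at 37C. Laser-scanning cytometry; analysed as GFP (500-530 nm)/RFP (575-640 nm) total intensity ratio; 0.5% DMSO vehicle.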
IMPase Li inh: cell-permeable IMPase inhibitors with lithium potentiation; AID 1457; 210,000 compounds, 0.35% hits; CHO-M1 cells, IP1 TR-FRET (IP-One), carbachol + lithium; Potency, µM (series often up to 59.4 µM), for inactives: at the top dose activity, negative = IMPase inhibition, hits mostly inhibitors; active = well fitted curve in the direction sought with a large enough effect; inconclusive = small, poorly fitted or top-dose-only effect, or another doubt; inactive = no such curve, though single readings can be large; an effect the other way counts as inactive or inconclusive;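 also: IP1 builds up when IMPase is blocked and the TR-FRET signal falls; plate controls were basal vehicle for no effect and high inhibitor control for full effect; nearly all actives have a fitted effect of over 50% in size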
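Lithium-sensitised IP1 accumulation assay; M1-expressing CHO cells treated 30 min at 37C with compound. Competitive antibody detection by time-resolved FRET followed a 10 min room-temperature lysis step.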
ALDH1A1 block: blocks purified human ALDH1A1 activity. Potency, µM (series often up to 75.3 µM), inactives show at the highest dose activity, negative = inhibition, most hits filed as inhibitors. 220,000 compounds, 7.3% hits. P00352. Purified ALDH1A1, NADH fluorescence, propionaldehyde substrate. AID 1030;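 also: plate controls were no enzyme wells and a reference inhibitor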
Target sequence (P00352 whole entry, looked up): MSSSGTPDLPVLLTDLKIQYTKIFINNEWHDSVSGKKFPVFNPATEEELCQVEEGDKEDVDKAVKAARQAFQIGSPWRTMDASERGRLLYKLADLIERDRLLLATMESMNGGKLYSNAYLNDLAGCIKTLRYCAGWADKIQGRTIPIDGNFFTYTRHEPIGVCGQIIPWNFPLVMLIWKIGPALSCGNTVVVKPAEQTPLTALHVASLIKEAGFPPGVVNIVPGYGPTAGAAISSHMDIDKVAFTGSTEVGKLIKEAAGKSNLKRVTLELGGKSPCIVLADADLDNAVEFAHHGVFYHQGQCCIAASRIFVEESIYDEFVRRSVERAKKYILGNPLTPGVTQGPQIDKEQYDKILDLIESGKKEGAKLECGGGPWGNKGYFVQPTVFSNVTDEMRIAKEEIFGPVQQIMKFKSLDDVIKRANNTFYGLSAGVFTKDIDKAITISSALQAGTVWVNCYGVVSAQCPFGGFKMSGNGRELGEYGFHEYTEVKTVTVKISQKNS
Active calls of the source: *; ? = inconclusive; . = no result given; ! = not active in a repeat; [ ] = remark or other dose. Unless noted, calls follow the shape of the dose curve; as a rule, active = well fitted inhibition curve with a large enough effect (not every such curve was filed as active); inconclusive = small, poorly fitted or top-dose-only effect, or another doubt; inactive = no such curve, though single readings can be large or run the other way. Unless noted, % is scaled to controls: 0 for no effect and ±100 for the full control effect; potency is read from the fitted curve at half-maximal effect.

SMILES	Luc counter	HPGD inh	Lamin A splicing	IMPase Li inh	ALDH1A1 block
N#Cc1cccc(-c2nc3cnc(Oc4cccc(Cl)c4)nc3n(C3CC3)c2=O)c1	.	.	?	3.5%	25.1µM*
CN(c1ccccc1)S(=O)(=O)c1ccc(NC(=S)NC(=O)c2ccccc2)cc1	-2.2%	-19.5%	?	16.7%[38.3 µM]	10µM*
CC(C)NC(=O)N1CC[C@@]2(CCCN(C(=O)c3csnn3)C2)C1	-3.0%	-5.2%	.	-6.7%	-4.0%
S=C(Nc1ccc(N2CCOCC2)cc1)Nc1ccc2snnc2c1	-1.9%	.	?	-0.3%	25.1µM*
CCCc1cc(C(=O)Cc2ccc(F)cc2)c(O)cc1O	-2.5%	-23.2%	?	-7.7%[38.3 µM]	-1.1%
COc1cc(C(=S)N2CCC(C(N)=O)CC2)ccc1O	-0.7%	17.8µM*	16.5%	7.4%[38.3 µM]	10µM*
COC(=O)c1ccc(C(NC(=O)OCc2ccccc2)/C(I)=C/[C@@H](C)C(=O)NCC2CC2)cc1 (stereo partly drawn)	-0.3%	14.1µM*	.	8.6%	-10.6%
CCn1c(C)cc(=S)c2ccccc21	-21.7%	-4.7%	-9.6%	?	3.98µM*
C=CCn1c(N)c(C(=O)Nc2ccccc2OC)sc1=S	.	.	-4.4%	.	22.4µM*
COC(=O)CNC(=O)c1cccc(-c2ccc(OC)cc2)c1	-0.6%	.	.	-3.1%	-5.2%
Cc1cc(C)c2nc(N3CCC(C(=O)N4CCN(c5ncccn5)CC4)CC3)sc2c1	-5.1%	-9.0%	7.6%	9.1%[38.3 µM]	?
O=C(CCSCc1ccccc1Cl)NCCc1ccccc1	.	.	-7.6%[46 µM]	.	.
COCC(=O)N1CCC[C@@]2(CCN(Cc3cc(C(F)(F)F)cc(C(F)(F)F)c3)C2)C1	-1.5%	-4.9%	.	-2.8%	-9.9%
Cc1cccc(NC(=O)C2c3ccccc3Oc3ccccc32)n1	-0.9%	.	?	21.2%	4.8%
O=C(COC(=O)c1cc2ccccc2oc1=O)Nc1ccc(F)cc1F	.	.	.	.	-2.6%
COc1ccc(-n2c(SC3CCOC3=O)nc3ccccc32)cc1 (stereo not drawn)	1.9%	0.2%	-6.5%	0.6%[38.3 µM]	5.9%
O=C1ON=C(c2ccccc2)/C1=C/c1ccc(OS(=O)(=O)c2ccccc2)cc1	2.8%	10µM*	-6.9%	4.2%	11.2µM*
COc1ccc(C(=O)NCC(=O)Nc2cccc(S(=O)(=O)NCc3ccco3)c2)cc1OC	2.2%	.	8.7%[46 µM]	15.4%	20µM*
O=c1oc2ccccc2c(NCc2ccccc2F)c1[N+](=O)[O-]	2.0%	15.8µM*	-6.9%	2.5%	1.12µM*
CC1=NN(c2ccc(F)cc2)C(=O)C1C(c1cccc(O)c1)c1c(C)[nH]n(-c2ccc(F)cc2)c1=O (stereo not drawn)	-0.8%	17.8µM*	7.2%	-25.0%[38.3 µM]	8.91µM*
O=C(Cn1ncc(Cl)c(Cl)c1=O)N1CCN(Cc2ccccc2)CC1	-1.1%	.	?	6.9%	28.2µM*
CCOc1ccc(C(=O)Nc2ccccc2-c2ccccc2)cc1Cl	1.6%	-22.3%	-6.7%[0.0737 µM]	-10.2%[38.3 µM]	?
CCc1cccc2c3c([nH]c12)[C@@](CC)(CC(=O)O)OCC3	-7.3%[17.1 µM]	-0.9%	1.0%	10.0%	-14.9%[20.9 µM]
CC1(C(=O)OCC(=O)c2c[nH]c3ccccc23)CC1(Cl)Cl (stereo not drawn)	-2.9%	-20.9%	2.7%	34.9%[38.3 µM]	-3.4%
CCN1CCN(CC(=O)Nc2ccc(Cl)c(S(=O)(=O)N(C)C)c2)CC1	3.9%	.	.	14.7%	3.55µM*
SMILES	Luc counter	HPGD inh	Lamin A splicing	IMPase Li inh	ALDH1A1 block
Cc1cccc(NC(=O)CCSc2ccccn2)c1	3.1%	14.1µM*	18.5%	4.4%	?
Cc1ccc(C)c(NC(=O)C(=O)NCc2ccccn2)c1	-3.9%	-10.0%	-0.7%	1.0%	9.5%
[N-]=[N+]=CC(=O)C(Cc1ccccc1)N1C(=O)c2ccccc2C1=O (stereo not drawn)	-3.6%	-13.5%	1.6%	1.4%[38.3 µM]	2.82µM*
COc1ccc(CCNC(=O)c2ccc(Cl)c(S(=O)(=O)N(C)c3ccccc3)c2)cc1	1.5%	-15.3%	?	-5.7%	-0.4%
CC(=O)Nc1ccc(Oc2ccc(-c3noc(C)n3)cc2)cc1	-4.0%	7.94µM*	?	-12.0%[38.3 µM]	-5.2%
O=S(=O)(Nc1ccc(Cc2ccncc2)cc1)N1CCCC1	-0.2%	25.1µM*	-8.8%	9.1%	3.2%
Cc1c(Cl)ccc2sc(N3CCN(C(=O)CCS(=O)(=O)c4ccc(F)cc4)CC3)nc12	.	.	-7.6%[46 µM]	.	.
COCCn1c(C)cc(/C=C2/NC(=O)N(c3cccc(Cl)c3)C2=O)c1C	1.4%	.	-0.2%[46 µM]	7.6%	?
O=C(CSc1nnc(-c2ccc(Br)o2)n1Cc1ccccc1)c1ccccc1F	-0.3%	31.6µM*	3.4%	34.5%[38.3 µM]	?
Cc1nonc1OC(C)CNc1ccc([N+](=O)[O-])cc1 (stereo not drawn)	-4.9%	28.2µM*	27.0%	20.9%[38.3 µM]	?
COc1ccc(C(=O)N2CCC3(CC2)CN(c2ccc(-c4ccccc4)cc2)C3)cc1	-2.3%	-4.3%	.	8.3%	0.5%
C1CCC(C(C[C@@H]2CCCCN2)C2CCCCC2)CC1	-2.4%[17.1 µM]	-0.7%	?	11.2%	?
CC1CN(C(=O)COC(=O)c2nn(-c3ccccc3)c(=O)c3ccccc23)CC(C)O1 (stereo not drawn)	-3.4%	.	.	1.6%	-4.2%
COc1ccc(C2CC(c3cccs3)=NN2C(=O)COC(=O)c2cncc(Br)c2)cc1OC (stereo not drawn)	0.7%	.	-4.9%[46 µM]	11.7%	?
COc1ccc(C)cc1NC(=O)C1CCC(CNc2c(N3CCOCC3)c(=O)c2=O)CC1 (stereo not drawn)	-1.0%	-15.2%	-11.8%	-0.6%[38.3 µM]	4.4%
COc1ccc(CCNC(=O)c2cc3c(C)nccc3[nH]c2=O)cc1OC	.	.	.	?	7.0%
O=C1NC(=O)C(c2ccccc2[N+](=O)[O-])=C1Nc1ccc(O)c(Cl)c1	0.4%	-13.8%	?	4.6%	28.2µM*!
Cc1cc(/C=N/Nc2ccc([N+](=O)[O-])cn2)c(C)n1-c1ccccc1	13.5%	-6.6%	-8.7%	32.9%[38.3 µM]	?
CCN(CC)C(=O)c1ccc(N)cc1	2.0%	.	-8.5%[46 µM]	6.6%	0.4%
CN1CCN(c2ccccc2NC(=O)C(Cc2ccccc2)n2cccc2)CC1 (stereo not drawn)	0.6%	-13.1%	-5.7%	10.7%	1.5%
Cc1cccc(N2CCN(C(=O)c3ccc4c(c3)N(Cc3cccc(Cl)c3)C(=O)c3ccccc3S4=O)CC2)c1C (stereo not drawn)	.	.	-10.9%[46 µM]	.	.
S=C(NN=C(C1CC1)C1CC1)Nc1ccccc1	-1.4%	-7.6%	-9.5%	-0.4%	25.1µM*
CNc1ncnc2c1ncn2[C@H]1C[C@H](OP(=O)(O)O)[C@H](COP(=O)(O)O)O1	-2.7%	-2.6%	.	17.1%	-9.5%

High-throughput results as filed in PubChem.
